# Test results as given in the supplement of paper PMC6555819.
# Columns and labels:
# Experiment in all cases: PBM binding z-score (relative to random genomic background probes); higher = stronger binding; sequences stand for … in GC…GCGATTGACAGCGTAGAATGAAGG
# [1] = system: FXR:RXRa (NR concentration 270 nM, RXRa partner concentration 90 nM)
# How it was run: (§1)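 Antibodies against each partner of ligand-free nuclear receptor dimers (one per run) detected binding on custom Agilent 4×180K protein-binding microarrays after 1 h incubation. The double-stranded probes had 34-nt variable regions carrying direct-repeat seeds, single-nucleotide variants, half-site ablations and random human genomic background sequences. Binding z-scores, from regression-normalized fluorescence, use the random background probes as reference.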
# [2] = system: LXRa:RXRa (NR concentration 270 nM, RXRa partner concentration 90 nM)
# How it was run: as §1
# [3] = system: LXRa homodimer (NR concentration 270 nM)
# How it was run: as §1
# [4] = system: LXRb:RXRa (NR concentration 270 nM, RXRa partner concentration 90 nM)
# How it was run: as §1
# [5] = system: LXRb homodimer (NR concentration 270 nM)
# How it was run: as §1
# [6] = system: PPARa:RXRa (NR concentration 270 nM, RXRa partner concentration 90 nM)
# How it was run: as §1
# [7] = system: PPARg:RXRa (NR concentration 180 nM, RXRa partner concentration 90 nM)
# How it was run: as §1
# [8] = system: PPARg:RXRa 270nM:90nM, anti-RXR (NR concentration 270 nM, RXRa partner concentration 90 nM)
# How it was run: as §1
# [9] = system: PPARg:RXRa 30nM:10nM, anti-RXR (NR concentration 30 nM, RXRa partner concentration 10 nM)
# How it was run: as §1
# [10] = system: PPARg:RXRa 90nM:30nM, anti-RXR (NR concentration 90 nM, RXRa partner concentration 30 nM)
# How it was run: as §1
# [11] = system: PPARg:RXRa DBDmut IVT, anti-RXR (DBD mutation: RXRa K156A/R161A, NR concentration 270 nM, RXRa partner concentration 90 nM)
# How it was run: as §1
# [12] = system: PPARg:RXRa IVT, anti-PPARg (NR concentration 270 nM, RXRa partner concentration 90 nM)
# How it was run: as §1
# [13] = system: PPARg DBDmut:RXRa IVT, anti-PPARg (DBD mutation: PPARg1 K132A/R137A, NR concentration 270 nM, RXRa partner concentration 90 nM)
# How it was run: as §1
# [14] = system: PPARg DBDmut IVT, anti-PPARg (DBD mutation: PPARg1 K132A/R137A, NR concentration 270 nM)
# How it was run: as §1
# [15] = system: PPARg homodimer (NR concentration 180 nM)
# How it was run: as §1
# [16] = system: PXR:RXRa (NR concentration 270 nM, RXRa partner concentration 90 nM)
# How it was run: as §1
# [17] = system: PXR homodimer (NR concentration 270 nM)
# How it was run: as §1
# [18] = system: RARa:RXR (NR concentration 270 nM, RXRa partner concentration 90 nM)
# How it was run: as §1
# [19] = system: RARa homodimer (NR concentration 270 nM)
# How it was run: as §1
# [20] = system: RARb:RXRa (NR concentration 270 nM, RXRa partner concentration 90 nM)
# How it was run: as §1
Sequence,PBM binding z-score [1],PBM binding z-score [2],PBM binding z-score [3],PBM binding z-score [4],PBM binding z-score [5],PBM binding z-score [6],PBM binding z-score [7],PBM binding z-score [8],PBM binding z-score [9],PBM binding z-score [10],PBM binding z-score [11],PBM binding z-score [12],PBM binding z-score [13],PBM binding z-score [14],PBM binding z-score [15],PBM binding z-score [16],PBM binding z-score [17],PBM binding z-score [18],PBM binding z-score [19],PBM binding z-score [20]
TAGCCTAGGTCATTGGCCCAGTATAGTACGCATC,4.84,3.9,1.34,2.45,-0.219,3.53,2.1,2.32,0.439,1.49,1.34,3.13,0.481,-0.598,1.5,1.71,-0.0601,2.29,-0.585,3.67
ATACCGAGGTGATCGTGAGGTCGTTGATACTAAC,1.95,1.69,0.52,1.59,-0.183,1.83,0.57,0.574,-0.146,0.356,0.567,1.31,0.104,1,0.847,3.62,1.35,2.39,-0.522,1.4
GCCTACGGGTCAAAGGTTATAGCATGAATAGAAT,7.04,5.56,0.447,5.59,-0.175,6.6,10.4,8.66,7.8,9.24,2.12,4.99,1.03,0.485,1.95,6.12,0.219,8.24,0.254,4.34
TTACCAAGGTGAAGGTCGTTGAACCCTCTGTAGA,3.72,3.95,1.78,2.99,-0.723,3.27,3.46,4.28,2.15,3.9,1.76,3.38,0.136,0.367,0.968,3.18,0.277,3.4,-0.283,2.4
TGAGTGAGGTTAAAGATCAGGGAACGTGGCGTCG,2.78,2.38,-0.367,1.88,1.13,4.05,3.48,4.58,2.61,3.92,0.116,1.91,0.365,0.826,1.29,2.13,0.027,3.26,0.307,2.15
CGTCCAAGGTCATAGGAGGACAGTGAAGACAGAT,7.15,6.2,1.35,4.45,0.52,5.39,4.71,4.97,1.81,3.56,2.87,3.57,0.568,0.524,3.01,5.67,1.55,4.89,1.62,4.98
CGAACTAAGTCAGAACAGGACAGTGAAGGATGAT,-0.105,-0.427,0.0634,-0.842,-0.576,-0.444,0.514,-0.265,0.171,-0.00279,0.607,0.0567,0.659,0.276,0.404,-0.17,0.204,0.137,0.452,-0.103
CCGACTGGGGCATAAGGTTTCCATAAGCCAGCCC,0.03,-0.0633,-0.565,-0.536,-1.41,0.26,1.11,1.75,-0.0792,1.44,3.04,2.38,-1.41,-1.66,-0.419,-0.536,-0.762,-0.479,0.00521,0.514
CAAACTAGGTCCAAGGTCAAAGTCGAGCCAACCA,3.97,3.48,1.97,3.75,0.508,5.32,9.35,7.68,7.65,8.28,2.64,4.91,0.406,0.226,1.83,3.7,1.57,3.71,1.6,3.51
TGAATGTGGTTATAAGATCAGGGAACGTTGCAAA,0.123,0.222,0.268,0.397,0.612,0.12,0.237,0.617,0.803,1.15,-0.328,0.343,0.967,1.11,0.749,0.00497,0.777,-0.382,1.15,0.0382
GCTCGGACGACAAGGTCAGAGCTTTGTCCGTAGA,1.39,1.19,-0.78,0.912,-1.26,2,0.028,0.343,-0.807,-0.125,-0.353,-0.175,-1.38,-1.46,0.248,1.73,-0.194,2.24,-0.933,2.84
TCTTGTAGATCAAGCATGTTAAGAAAGCCTGAGT,0.693,0.403,-0.106,0.334,-0.513,0.796,-0.182,1.46,2.56,2.01,1.83,0.509,0.824,-0.00587,-0.0678,0.378,0.162,0.466,0.241,-0.0485
ACTAGTTGGTCAGCGGAGGTCACACACAATTCGG,2.84,3.44,3.05,3.15,0.932,3.52,1.91,2.26,1.3,1.68,1.63,2.75,1.36,0.469,3.06,4.99,1.8,4.46,1.6,3.59
ATATGTATGTTAAGGGTCATTCAGGTTGGTTCGC,4.05,4.15,3.41,4.46,1.5,5.66,8.29,7.83,8.13,8.7,3.13,4.91,2.02,1.65,2.83,4.73,2.03,4.22,1.18,3.31
